Measurements taken from PubChem BioAssay AID1892 (NMMLSC, 2009).
About 140 (2.4%) of roughly 5,900 compounds were called active. Many of the other results were omitted from the sample, so actives are more common in it than they were. Unmarked numbers belong to inactive results. Rule as the data show it: active = binding response below about 16% or above about 210%; inactive = in between.

target: Mitogen-activated protein kinase kinase kinase 2 (Homo sapiens) (UniProt Q9Y2U5); experiment: wildtype MEKK2 PB1-MEK5 interaction enhancers or blockers – biochemical, single concentration, multiplex bead flow cytometry, confirmation (AID 1892); conditions: Alexa488-MEK5 binding to MEKK2 WT, at 10 µM, actives lie on both sides

SMILES	binding response (% of control)
C=CCn1c(P(C)(=O)O)nc2ccccc21	95%
CC(C)(C)NC(=O)c1cccc(NC(=O)Cc2ccc(Br)cc2)c1	100%
COc1cccc(OCC(=O)NNC(=O)c2cnccn2)c1	98%
CCOC(=O)Cc1csc(NC(=O)CSc2nc(C)cc(=O)[nH]2)n1	92%
COc1cc(/C=C2\SC(=S)N(Nc3ncc(C(F)(F)F)cc3Cl)C2=O)cc(OC)c1OC	74%
O=C(OCC1O[C@@H](OC(=O)c2cc(O)c(O)c(O)c2)[C@@H](OC(=O)c2cc(O)c(O)c(O)c2)[C@@H](OC(=O)c2cc(O)c(O)c(O)c2)[C@@H]1OC(=O)c1cc(O)c(O)c(O)c1)c1cc(O)c(O)c(O)c1 (some centres not stated)	-1% [inhibitor] (active)
CCOC(=O)c1c(Cc2ccc(Cl)cc2)c[nH]c1C	105%
CCN1CCN(c2nc(Nc3cc(OC)ccc3OC)nc(Nc3cc(OC)ccc3OC)n2)CC1	148%
CCN1CCN(c2ccc(S(=O)(=O)N3CCCCC3)cc2NC(=O)Cc2c(Cl)cccc2Cl)CC1	125%
COc1ccc(-c2[nH]ncc2CN(C)Cc2c(C)n[nH]c2C)c(OC)c1	108%
Cc1ccc(Nc2nc(CSc3nnc(-c4ccncc4)n3-c3ccccc3C)cs2)cc1	101%
O=C(CC1SCCNC1=O)Nc1ccc(Cl)c(Cl)c1 (configuration not stated)	104%
CCOC(=O)/C(C#N)=C/c1ccc(OCC(=O)Nc2ccccc2)c(OC)c1	103%
CN(c1ccccc1)c1ccc(/C=c2\s/c(=C(/C#N)C(=O)C(C)(C)C)n(Cc3ccco3)c2=O)cc1	73%
O=C(Nc1ccc2ccccc2c1)Nc1ccc2snnc2c1	155%
Cc1cccc(CSc2nnc(C)c(=O)n2N)c1	100%
CCN1CCN(CCNC(=O)c2ccc(/C=C3/Sc4ccccc4N(Cc4cccc(C)c4)C3=O)cc2)CC1	236% (active)
COc1ccccc1N=C(C)C1=C(O)COC1=O	106%
O=C(OCc1cc(Cl)ccc1OC(F)F)c1cccnc1	95%
FC(F)(F)c1cccc(N/N=C/c2ccccc2)c1	151%
CC(C)CC(=O)NC(=S)NCc1ccccc1	98%
COc1cccc(NC(=S)NCCCN2CCOCC2)c1	109%
CN1CCN(/N=C/c2ccc(C#N)cc2)CC1	92%

SMILES	binding response (% of control)
Cc1ccc(N2C(=O)CC(N3CCSCC3)C2=O)c(C)c1 (configuration not stated)	103%
COc1cc(-c2nc(-c3ccncc3)no2)cc(OC)c1OC	104%
Cn1c(=NC(=O)CSCC(=O)N2CCCCC2)sc2ccccc21	103%
CN(C)CCCNC(=O)/C=C/c1ccc(OCc2c(F)cccc2Cl)cc1	150%
Cc1cc(Cl)ccc1OCc1nc(-c2ccncc2)no1	80%
COc1ccc(SC[C@H](Cc2ccccc2)N2CCN(CCc3ccccc3)CCC2=O)cc1	129%
Cc1nc2cc(S(=O)(=O)C(F)(F)F)ccc2s1	106%
O=c1[nH]c(=S)[nH]c2[nH]c(=S)[nH]c12	101%
C#CCOCCOCCOCCNc1nc(N2CCN(C(=O)[C@H](CCCCN)n3cc([C@@H](N)C(C)CC)nn3)CC2)nc(N2CCN(C(=O)[C@H](Cc3ccc(O)cc3)n3cc([C@@H](N)C(C)CC)nn3)CC2)n1 (some centres not stated)	183%
COc1ccc(S(=O)(=O)N2CN(CCc3ccc(OC)c(OC)c3)c3nc4ccccc4nc32)cc1	96%
O=C(/C=C/Nc1ccccc1)c1cnc(-c2ccccc2)s1	107%
CC(C)(C)NC(=O)Cn1cnc([N+](=O)[O-])n1	96%
O=C(Nc1cccnc1)c1cc(Cl)ccc1Cl	109%
O=C(COC(=O)CNC(=O)c1ccco1)Nc1ccc(F)cc1	98%
COc1cccc(/C(C)=N/Nc2ncc(Cl)cc2Cl)c1	100%
COc1cc(NC(=S)NCc2ccco2)c(OC)cc1Cl	108%
CCOc1nnc(C)c2c(C)n(-c3cccc(Cl)c3)nc12	86%
CCOc1ccc(NC(=O)Nc2cc(C)ccc2OC)cc1	106%
Cc1nn(-c2ccccc2)c(C)c1NC(=O)CCl	95%
CN(C)c1ccc(/C=C2\NC(=S)N(Cc3ccccc3)C2=O)cc1	86%
COc1ccc(C2CC(=O)Nc3cc(C)c(C)cc32)c(OC)c1OC (configuration not stated)	101%
Cc1ccc(NC(=S)N(CCCN2CCCC2)Cc2cccn2Cc2ccc(Cl)cc2)cc1	160%
O=C(NCC1CCCCC1)c1cc(S(=O)(=O)N2CCCCC2)ccc1N1CCOCC1	87%

SMILES	binding response (% of control)
CCc1nnc(NC(=O)c2sc3nc(C)cc(COC)c3c2N)s1	107%
CCOC(=O)c1cc2occc2n1CC(=O)N1CCN(C(=O)c2ccco2)CC1	92%
O=C(O)CCCC(=O)Nc1ccc(Oc2cccc(C(F)(F)F)c2)nc1	106%
O=c1c2ccccc2c(-c2ccccc2)nn1Cc1ccccc1	100%
O=C(NC1CCN(Cc2ccccc2)CC1)c1ccc(Oc2cc(Cl)cc(Cl)c2)o1	138%
c1ccc(Nc2nc(N3CCOCC3)c3ccccc3n2)cc1	124%
COc1ccccc1NC(=S)N1CCN(c2ccc(F)cc2)CC1	100%
CC(C)CC(=O)N1CCN(Cc2ccccc2Br)CC1	105%
CCNC(=O)CSc1nc(-c2ccccc2)cs1	99%
C/C(=N\NC(=O)CNC(=O)C(c1ccccc1)c1ccccc1)c1ccc(C)cc1	106%
Cn1c(SCc2nc3ccccc3s2)nnc1-c1ccc2c(c1)OCO2	102%
O=C(c1ccc(Br)o1)N(c1ccccn1)C1CCCCC1	101%
O=C(c1cnn(-c2ccc(Cl)cc2)c1)c1ccccc1O	112%
CCCCCCCCCCOC(=O)Cn1c(COc2cccc(OC)c2)[n+](C)c2ccccc21	257% (active)
Cc1ccccc1C(=O)NNC(=O)CN1C(=O)c2ccccc2C1=O	92%
O=c1c(/C=N/O)coc2ccc(Cl)cc12	100%
CCOC(=O)c1sc2nc(C)nc(SCC(N)=O)c2c1C	102%
CCOc1cc(C(=O)OCC(=O)Nc2cccc(C)c2)ccc1OCC(=O)N1CCOCC1	106%
CCOC(=O)c1c(-c2ccccc2)csc1NC(=S)NC(=O)c1ccccc1	102%
CCOC(=O)c1cc2c(nc1NC(=S)Nc1ccccc1)CC(C)(CC)OC2 (configuration not stated)	101%
Cc1cc(C)nc(-n2ncc3c2CC(c2ccc(C(C)C)cc2)CC3=O)n1 (configuration not stated)	102%
CCN(CC)CCCNC(=O)c1ccc2c(=O)n(Cc3ccc4c(c3)OCO4)c(=S)[nH]c2c1	128%
COc1ccccc1OCCNCC(O)COc1cccc2[nH]c3ccccc3c12 (configuration not stated)	159%

SMILES	binding response (% of control)
C=CCN(CC=C)S(=O)(=O)c1ccc(C(=O)Nc2sc3c(c2C(N)=O)CCCCC3)cc1	99%
CCCCNC(=O)N1CCCC(N(C)CCc2ccc(OC)c(OC)c2)C1 (configuration not stated)	103%
COc1ccc(CCNC(=O)CSc2nnc3ccc(-c4ccncc4)nn23)cc1	102%
Cc1ccccc1-c1ccc(Nc2ccc(C(=O)N3CCOCC3)cc2)nn1	103%
CCOc1cc(C2C(C(=O)OC)=CN(C3CCCC3)C=C2C(=O)OC)cc(Br)c1O	108%
COC(=O)c1cc(NC(=O)c2cc(C(C)(C)C)nn2Cc2cccc(C)c2)ccc1N1CCOCC1	102%
O=C1NCC(=O)N(Cc2ccccc2)/C1=C/c1ccccc1	75%
Cc1ccccc1CCN(CC(=O)NC1CCCCC1)C(=O)c1csnn1	96%
CCOC(=O)c1c(NC(=O)c2ccc(S(=O)(=O)N(C)CC3CCCO3)cc2)sc2c1CC(C)(C)NC2(C)C (configuration not stated)	121%
Cc1ccc(S(=O)(=O)/N=S(\C)C(C)C)cc1 (configuration not stated)	101%
CCCCCCCCCCOC(=O)Cn1c(COc2ccc(C)cc2)[n+](C)c2ccccc21	217% (active)
O=C(O)/C(=C/c1cccnc1)NC(=O)c1ccccc1	103%
Cc1ccc(C(=O)N/C(=C/c2ccco2)C(=O)NCCc2c[nH]c3ccccc23)cc1C	101%
N=C1/C(=C/c2cccn2-c2cccc([N+](=O)[O-])c2)C(=O)N=C2SC=CN12	99%
Cc1cnc(NC(=O)Cn2cnc3c2c(=O)n(C)c(=O)n3C)s1	96%
O=C(O)/C=C\C(=O)Nc1ccc(OCc2ccccc2)cc1	102%
COC(=O)C1=NN(c2ccccc2)C2C(=O)N(c3ccccc3OC)C(=O)C12 (configuration not stated)	97%
Cc1ccc(N(CCC(=O)O)S(=O)(=O)c2cccc(C(F)(F)F)c2)cc1	102%
O=C(NCc1ccccc1Cl)NC(=O)c1csc([N+](=O)[O-])c1	104%
CCO[C@H]1OC(C(=O)N2CCOCC2)=C[C@@H](c2ccc3c(c2)OCO3)[C@@H]1CCCO	101%
Cc1cccc(/C=N/NC(=O)CNc2cccc3ccccc23)n1	103%
Cc1c(C#N)c2ncn(CC#N)c(=O)c2n1-c1ccccc1	99%
c1ccc(CN2CCC(N=C3NN=C(c4ccc5c(c4)OCCO5)CS3)CC2)cc1	164%
